Where “and” joins values, the source holds several entries; their conditions need not be identical. Equal values may be shown once. Screen size: about 5,500 compounds; about 2,000 (36%) were called active. Another 18% or so got no clear call; they are omitted. Rule as the data show it: active = normalized growth mostly below about 0.91 (no sharp cut-off); inconclusive = no clear call, values can overlap the other calls; inactive = mostly above about 0.92. The list shows a part of the results.
Assay: chemical genetic growth profiling, strain panel (AID 1159580);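 also: tested at 20 µM; growth read once vehicle control cultures reached saturation at 30 °C; 1 = growth at the plate median or of vehicle wells; lower values mean less growth of the strain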
Details: growth OD

Measured: normalized growth

Cn1c(=O)[nH]c2ncn(C)c2c1=O
active: S. cerevisiae deletion strains, locus YNL248C, strain rpa49, active compounds read low 0.874
inactive: S. cerevisiae deletion strains, locus YJR043C, strain POL32, active compounds read low 1.02 | S. cerevisiae deletion strains, locus YJR075W, strain HOC1, active compounds read low 1.01 and 1 | S. cerevisiae deletion strains, locus YKL009W, strain mrt4, active compounds read low 1.03 | S. cerevisiae deletion strains, locus YKL068W, active compounds read low 0.988 | S. cerevisiae deletion strains, locus YKL085W, strain MDH1 (second series), active compounds read low 0.993 | S. cerevisiae deletion strains, locus YKL085W, strain MDH1, active compounds read low 0.993 | S. cerevisiae deletion strains, locus YKL160W, strain elf1, active compounds read low 1.02 | S. cerevisiae deletion strains, locus YKL190W, strain CNB1, active compounds read low 1.01 | S. cerevisiae deletion strains, locus YKR001C, strain vps1, active compounds read low 0.997 | S. cerevisiae deletion strains, locus YKR026C, strain gcn3, active compounds read low 0.964 | S. cerevisiae deletion strains, locus YKR091W, strain srl3, active compounds read low 0.98 | S. cerevisiae deletion strains, locus YLL001W, strain dnm1, active compounds read low 0.988 | S. cerevisiae deletion strains, locus YLL026W, active compounds read low 0.989 | S. cerevisiae deletion strains, locus YLL041C, strain sdh2, active compounds read low 0.978 | S. cerevisiae deletion strains, locus YLR027C, strain aat2, active compounds read low 1 | S. cerevisiae deletion strains, locus YLR039C, strain RIC1, active compounds read low 1.02 | S. cerevisiae deletion strains, locus YLR058C, strain SHM2, active compounds read low 1.01 | S. cerevisiae deletion strains, locus YLR102C, strain apc9, active compounds read low 0.995 | S. cerevisiae deletion strains, locus YLR221C, strain rsa3, active compounds read low 0.943 | S. cerevisiae deletion strains, locus YLR258W, strain gsy2, active compounds read low 0.993 | S. cerevisiae deletion strains, locus YLR262C, strain YPT6 (second series), active compounds read low 0.983 | S. cerevisiae deletion strains, locus YLR262C, strain YPT6, active compounds read low 1.03 | S. cerevisiae deletion strains, locus YLR268W, strain sec22, active compounds read low 0.988 | S. cerevisiae deletion strains, locus YLR320W, strain mms22, active compounds read low 0.97 | S. cerevisiae deletion strains, locus YLR330W, strain CHS5, active compounds read low 1.01 | S. cerevisiae deletion strains, locus YLR342W, strain FKS1 (second series), active compounds read low 1.03 | S. cerevisiae deletion strains, locus YLR342W, strain FKS1, active compounds read low 0.975 | S. cerevisiae deletion strains, locus YLR357W, strain rsc2, active compounds read low 0.97 | S. cerevisiae deletion strains, locus YLR370C, strain arc18, active compounds read low 0.966 | S. cerevisiae deletion strains, locus YLR371W, strain rom2, active compounds read low 0.986 | S. cerevisiae deletion strains, locus YLR384C, strain iki3, active compounds read low 0.97 | S. cerevisiae deletion strains, locus YLR418C, strain cdc73, active compounds read low 1 | S. cerevisiae deletion strains, locus YML016C, strain PPZ1, active compounds read low 1.01 | S. cerevisiae deletion strains, locus YML032C, strain rad52, active compounds read low 0.995 | S. cerevisiae deletion strains, locus YML120C, strain ndi1, active compounds read low 0.995 | S. cerevisiae deletion strains, locus YML124C, strain tub3, active compounds read low 0.993 | S. cerevisiae deletion strains, locus YMR058W, strain fet3, active compounds read low 0.981 | S. cerevisiae deletion strains, locus YMR078C, strain ctf18, active compounds read low 0.984 | S. cerevisiae deletion strains, locus YMR125W, strain sto1, active compounds read low 0.987 | S. cerevisiae deletion strains, locus YMR129W, active compounds read low 0.984 | S. cerevisiae deletion strains, locus YMR205C, strain PFK2, active compounds read low 0.995 | S. cerevisiae deletion strains, locus YMR223W, strain ubp8, active compounds read low 1.01 | S. cerevisiae deletion strains, locus YMR231W, strain pep5, active compounds read low 0.961 | S. cerevisiae deletion strains, locus YMR263W, strain SAP30, active compounds read low 1.01 and 0.996 | S. cerevisiae deletion strains, locus YMR307W, strain GAS1, active compounds read low 1.06 and 0.981 | S. cerevisiae deletion strains, locus YNL067W, strain RPL9B, active compounds read low 1.01 | S. cerevisiae deletion strains, locus YNL071W, strain lat1, active compounds read low 0.974 | S. cerevisiae deletion strains, locus YNL128W, strain TEP1, active compounds read low 1.02 | S. cerevisiae deletion strains, locus YNL153C, strain GIM3, active compounds read low 1.01 and 0.984 | S. cerevisiae deletion strains, locus YNL175C, strain NOP13, active compounds read low 0.997 | S. cerevisiae deletion strains, locus YNL197C, strain WHI3, active compounds read low 0.995 | S. cerevisiae deletion strains, locus YNL209W, strain ssb2, active compounds read low 0.99 | S. cerevisiae deletion strains, locus YNL224C, strain SQS1, active compounds read low 0.99 | S. cerevisiae deletion strains, locus YNL233W, strain BNI4, active compounds read low 1.01 | S. cerevisiae deletion strains, locus YNL250W, strain rad50, active compounds read low 0.994 | S. cerevisiae deletion strains, locus YNL271C, strain bni1, active compounds read low 0.993 | S. cerevisiae deletion strains, locus YNL298W, strain CLA4, active compounds read low 1 | S. cerevisiae deletion strains, locus YNL307C, strain MCK1, active compounds read low 1.01 | S. cerevisiae deletion strains, locus YNL322C, strain KRE1 (second series), active compounds read low 0.989 | S. cerevisiae deletion strains, locus YNL322C, strain KRE1, active compounds read low 1 and 1.01 | S. cerevisiae deletion strains, locus YNR049C, strain mso1, active compounds read low 0.974 | S. cerevisiae deletion strains, locus YNR052C, strain pop2, active compounds read low 0.992 | S. cerevisiae deletion strains, locus YOL006C, strain TOP1, active compounds read low 1.04 | S. cerevisiae deletion strains, locus YOL012C, strain htz1 0.946 | S. cerevisiae deletion strains, locus YOL147C, strain pex11, active compounds read low 0.988 | S. cerevisiae deletion strains, locus YOR001W, strain rrp6, active compounds read low 0.925 | S. cerevisiae deletion strains, locus YOR061W, strain CKA2, active compounds read low 1.01 | S. cerevisiae deletion strains, locus YOR069W, strain VPS5, active compounds read low 1.01 | S. cerevisiae deletion strains, locus YOR070C, strain gyp1, active compounds read low 0.985 | S. cerevisiae deletion strains, locus YOR080W, strain dia2, active compounds read low 0.977 | S. cerevisiae deletion strains, locus YOR083W, strain WHI5 (second series), active compounds read low 1.02 | S. cerevisiae deletion strains, locus YOR083W, strain WHI5, active compounds read low 1.03 | S. cerevisiae deletion strains, locus YOR106W, strain vam3, active compounds read low 1.01 | S. cerevisiae deletion strains, locus YOR136W, strain idh2, active compounds read low 0.995 | S. cerevisiae deletion strains, locus YOR144C, strain elg1, active compounds read low 0.98 | S. cerevisiae deletion strains, locus YOR184W, strain ser1, active compounds read low 0.991 | S. cerevisiae deletion strains, locus YOR265W, strain rbl2, active compounds read low 0.974 | S. cerevisiae deletion strains, locus YOR270C, strain vph1, active compounds read low 0.971 | S. cerevisiae deletion strains, locus YOR290C, strain snf2, active compounds read low 1.01 | S. cerevisiae deletion strains, locus YOR316C, strain cot1, active compounds read low 0.987 | S. cerevisiae deletion strains, locus YPL051W, strain arl3, active compounds read low 0.982 | S. cerevisiae deletion strains, locus YPL055C, strain LGE1, active compounds read low 1.04 | S. cerevisiae deletion strains, locus YPL078C, strain atp4, active compounds read low 1.01 | S. cerevisiae deletion strains, locus YPL106C, strain sse1, active compounds read low 0.984 | S. cerevisiae deletion strains, locus YPL240C, strain hsp82, active compounds read low 0.971 | S. cerevisiae deletion strains, locus YPL241C, strain CIN2, active compounds read low 1.01 | S. cerevisiae deletion strains, locus YPR119W, strain clb2, active compounds read low 0.983 | S. cerevisiae deletion strains, locus YPR141C, strain kar3, active compounds read low 0.987 | S. cerevisiae deletion strains, locus YPR163C, strain tif3, active compounds read low 0.977 | S. cerevisiae deletion strains, locus YPR167C, strain met16, active compounds read low 0.994 | S. cerevisiae deletion strains, strain wtn01, active compounds read low 0.992 | S. cerevisiae strains, strain wild type, active compounds read low 1

Source: PubChem BioAssay AID1159580 (chemical genetic matrix, 2015)
